HP1b binding inh – HTS for Inhibitors of HP1-beta Chromodomain Interactions with Methylated Histone Tails; Chromobox protein homolog 1 (Homo sapiens), P83916; AlphaScreen HP1-beta / biotin-H3K9me3 peptide binding; Potency, µM (top dose mostly 114 µM), for inactives: top-dose activity change, negative = inhibition, hits mostly inhibitors; 0.56% of 390,000 active; note: nearly all actives have a fitted effect of over 70% in size
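AlphaScreen: HP1-beta (50 nM) preformed 30 min with biotin-H3(1-18)K9me3 peptide (50 nM) in PBS pH 7.4, 0.01% Tween-20. Compound added for 30 min at RT, then streptavidin donor/nickel chelate acceptor beads (10 ug/mL) for 30 min.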
BAZ2B inh – qHTS Assay for Inhibitors of BAZ2B. Bromodomain adjacent to zinc finger domain protein 2B (Homo sapiens), Q9UIF8. 4.4% of 360,000 active. AID 504333, 2011. AlphaScreen BAZ2B-H3K14Ac peptide displacement. Potency, µM (series often up to 114 µM), for the others: at the top dose activity change, negative = inhibition, actives largely listed as inhibitors; note: % is set by controls: 0 for no effect and ±100 for the full control effect; nearly all actives have a fitted effect of over 60% in size
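BAZ2B 50 nM plus b-H3(5-23)K14Ac 50 nM, PBS pH 7.4/0.01% Tween-20, 30 min RT; compound added (max 110 uM), 30 min RT; streptavidin donor/Ni-chelate acceptor beads 10 ug/mL final, 20 min dark; AlphaScreen read.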
PLK1 PBD inh – qHTS for Inhibitors of PLK1-PDB (polo-like kinase 1 - polo-box domain): Primary Screen; 2.8% of 360,000 active; Serine/threonine-protein kinase PLK1 (Homo sapiens), P53350; Potency, µM, inactives show max response, negative = inhibition, usual class: inhibitors; AID 720504, 2013; Plk1 PBD binding of FITC phosphopeptide, fluorescence polarization; note: series mostly up to about 57 µM; % is set by controls: 0 for no effect and ±100 for the full control effect; nearly all actives have a fitted effect of over 65% in size
JMJD2A Tudor inh – qHTS Assay for Inhibitors of JMJD2A-Tudor Domain | Lysine-specific demethylase 4A (Homo sapiens), O75164 | AlphaScreen JMJD2A-Tudor / H3K4me3 peptide binding | Potency, µM (series often up to 114 µM), without a hit: top-dose activity change, negative = inhibition, usual class: inhibitors | 4.4% of 390,000 active | AID 504339, 2011; note: % is set by controls: 0 for no effect and ±100 for the full control effect; nearly all actives have a fitted effect of over 50% in size
Sfp PPTase inh – qHTS Assay for Inhibitors of Bacillus subtilis Sfp phosphopantetheinyl transferase (PPTase) | Biochemical Sfp PPTase activity, qHTS | Potency, µM, inactives show largest response in the series, negative = inhibition, hits mostly inhibitors | 3.5% of 310,000 active | AID 1490, 2009;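 note: the enzyme is Sfp with the accession as filed and its product quenches rhodamine fluorescence; 0% = enzyme reaction without inhibitor and -100% = no enzyme wells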
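Sfp 15 nM + cpd, 15 min RT; start w/ rhodamine-CoA 5 uM, BHQ-2-YbbR 12.5 uM (final); 50 mM Hepes pH 7.6, 10 mM MgCl2, 0.01% NP-40, 0.01% BSA; read 525/598 nm at 0 and 30 min.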
G9a inh – qHTS Assay for Inhibitors of Histone Lysine Methyltransferase G9a. 8.8% of 350,000 active. Histone-lysine N-methyltransferase EHMT2 (Homo sapiens), Q96KQ7. G9a H3K9 monomethylation, AlphaScreen, 2 h. Potency, µM (top dose mostly 102 µM), for the others: at the top dose activity, negative = inhibition, most hits filed as inhibitors; note: % is set by controls: 0 for no effect and ±100 for the full control effect; nearly all actives have a fitted effect of over 75% in size
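Chemiluminescent proximity detection of H3K9 monomethylation, read after 10 min bead incubation in the dark. Reaction: 20 nM G9a, 500 nM biotin-H3K9 peptide, 20 uM SAM cofactor, 2 h, room temperature, following 15 min enzyme-compound preincubation.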
* hit, by the source's call; ? = inconclusive; . = not tested or not shown; [ ] = remark or other dose. Sampled rows, rich in hits. Any-hit rate of the full collection: about 12%. Calls come from the whole dose curve; as a rule, active = well fitted curve in the direction sought with a large enough effect; inconclusive = small, poorly fitted or top-dose-only effect, or another doubt; inactive = no such curve, though single readings can be large; an effect the other way counts as inactive or inconclusive. Potency is the fitted concentration of half-maximal effect.

SMILES	HP1b binding inh	BAZ2B inh	PLK1 PBD inh	JMJD2A Tudor inh	Sfp PPTase inh	G9a inh
CN(C)C(CNS(=O)(=O)c1cc([N+](=O)[O-])ccc1Cl)c1ccco1 (stereo not given)	-17%	.	27µM*	?	.	.
CCCN(CCC)S(=O)(=O)c1ccc(C)cc1	63%	18%	0%	23%	9%	.
Brc1ccc(C2Nc3cccc4cccc(c34)N2)cc1	?	.	-2%	?	.	.
Nc1nonc1-n1nnc(C(=O)N/N=C/c2cccc(Cl)c2)c1CN1CCCCCC1	49%	.	-11%	-12%	.	.
COc1ccc(-c2csc(=NCCO)n2-c2ccccc2)cc1	?	32µM*	-22%	?	-7%	50µM*
Cc1cc(C)nc(NN2C(=O)/C(=C/c3ccccc3)SC2=S)n1	1%	-8%	-27%	-11%	32µM*	40µM*
CCOc1cc(N2CCOCC2)c(OCC)cc1NC(=O)c1ccccc1	-3%	?	-5%	-20%	0%	?
CCOc1ccc(Nc2nc(N)nc(CN3CCN(c4ccccc4F)CC3)n2)cc1	11%	56µM*	-21%	?	5%	?
c1ccc2c(c1)CCCN2Cc1nnnn1CC1CCCO1 (stereo not given)	41%	-25%	-27%	-9%	8%	?
CCOC(=O)c1c(NC(=O)c2nc(SC)ncc2Cl)sc(C)c1C	9%	-1%	.	-23%	.	-1%[59 µM]
COc1cc(OC)c(OC)cc1/C=N/n1c(C)nc2ccccc2c1=O	14%	5%	-14%	-18%	20%	14%
CCc1ccc2c(c1)C1(NN=C(c3cccc4ccccc34)S1)C(=O)N2 (stereo not given)	.	20µM*	.	.	-3%	?
Cc1cc(/C=N/NC(=O)c2cccc(N(C)C)c2)c(C)n1-c1cc(C(=O)O)cc(C(=O)O)c1	32µM*	.	?	40µM*	-6%	11µM*
CCc1nnc(NC(=O)CSc2nccn2Cc2ccc(F)cc2)s1	43%[57 µM]	15%	.	-29%	.	13%[59 µM]
O=c1cc(CN2CCc3ccccc32)nc2sccn12	?	-5%	-11%	18µM*	-7%	32µM*
COc1cccc(C(N)c2nc(-c3csc4ccccc34)cs2)c1 (stereo not given)	.	.	-9%	.	.	.
CC(=O)NCCC(=O)Nc1cc(S(=O)(=O)N2CCOCC2)ccc1N1CCCC1	38%	1%	-5%	-3%	.	?
c1ccc(Nc2cccc(Nc3ccccc3)n2)cc1	?	45µM*	-23%	56µM*	-4%	7.9µM*
Cc1sc2nc(SCC(=O)C(C)(C)C)n(Cc3ccco3)c(=O)c2c1C	25%	-4%	-3%	-23%	-15%	-8%[59 µM]
CCCCOCCCNCc1cccn1CCN1CCOCC1	-24%	-36%	-7%	7.9µM*	2%	?
C=CC1=C2C=C(C3CC3)N(c3ccc(OC)cc3)C=C2C(=O)C(C)(OC(=O)c2ccco2)C1=O (stereo not given)	.	.	.	.	5%	.
COc1ccc(NS(=O)(=O)c2ccc(N3CCCC3)c(NC(=S)Nc3ccc(SC(F)F)cc3)c2)cc1	11µM*	?	4.7µM*	56µM*	18µM*	?
O=C(Cc1cccs1)Nc1nnc(SCc2cccc3ccccc23)s1	30%	?	-17%	-29%	9%	45µM*
